Growth inhibition, inhibition and outcome data for 20 compounds are collected here from PubChem BioAssay.

Experiment [1] is described as follows: antimalarial activity against Dd2 strain (AID 2302;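 active = growth inhibition above 50% at the single 2 µM test dose, taken to imply half-maximal potency below 2 µM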;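 note: 0% = DMSO untreated growth and 100% = chloroquine plus artemisinin killed control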). The settings on record: P. falciparum Dd2 in RBCs, LDH growth readout, 72 h; at 2 µM; stronger effect = higher value.
Experiment [2] is described as follows: human hepatoma cell viability loss – ATP luminescence, cytotoxicity control for P. falciparum antimalarial project, primary screen (AID 2303;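 active = inhibition above 50%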;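 note: 0% = DMSO wells and 100% = digitonin-killed cells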). The settings on record: HepG2 viability, 24-48 h, at 10 µM, stronger effect = higher value.
The target in experiment [3] is L-lactate dehydrogenase (Plasmodium falciparum (isolate CDC / Honduras)) (UniProt Q27743). The experiment in a line: PfLDH activity inhibition – cell lysate, 3D7 strain, counter-screen for P. falciparum growth inhibition project (AID 2304).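 Note: 0% = vehicle and 100% = reference inhibitor.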 The settings on record: P. falciparum 3D7 crude extract, LDH APAD/NBT absorbance; at 2 µM; stronger effect = higher value.
Experiment [4] in a line: inhibition of 3D7 malaria parasite growth – strain 3D7 (AID 2306).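 Note: 0% = DMSO wells and 100% = chloroquine plus artemisinin control wells.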 The settings on record: P. falciparum 3D7 erythrocytic growth, LDH absorbance, 72 h; at 2 µM; stronger effect = higher value.
For experiment [5], the target named is Calcium-dependent protein kinase 1 (Plasmodium falciparum (isolate 3D7)) (UniProt P62344). The experiment in a line: PfCDPK1 kinase inhibitors, biochemical, TCAMS library (AID 1159585; cut-off not given, nearly all actives have IC50 up to about 0.98 µM;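 note: inhibitors leave more ATP so luminescence rises with inhibition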). The settings on record: recombinant PfCDPK1, Kinase-Glo ATP depletion luminescence.
In experiment [6] the target is Plasmodium falciparum protein kinase 6 (PK6, PF3D7_1337100) (UniProt Q8IDW1). The experiment in a line: PfPK6 kinase inhibitors, biochemical, TCAMS library (AID 1159586). The settings on record: recombinant PfPK6, Kinase-Glo ATP depletion luminescence.
The target of experiment [7] is Protein kinase 7 (PK7), Plasmodium falciparum 3D7 (PF3D7_0213400) (UniProt Q7YTF7). Put plainly: inhibition of Plasmodium PK7 catalytic activity – biochemical, TCAMS antimalarial set, Kinase-Glo luminescence (AID 1159587). The settings on record: recombinant PfPK7, Kinase-Glo ATP depletion luminescence.
Experiment [8] addresses Calcium-dependent protein kinase 4 (Plasmodium falciparum (isolate 3D7)) (UniProt Q8IBS5). The experiment in a line: PfCDPK4 kinase inhibitors, biochemical, TCAMS library (AID 1159588; cut-off not given, nearly all actives have IC50 up to about 0.91 µM). The settings on record: recombinant PfCDPK4, Kinase-Glo ATP depletion luminescence.

Values without a mark were called inactive. For some of these results: Potency and affinity values are given separately. Activity calls are given as the source filed them. Unless noted, the rule behind the calls is not given here.

Calcium-dependent protein kinase 4 (Plasmodium falciparum (isolate 3D7)), sequence (Q8IBS5 whole entry, looked up): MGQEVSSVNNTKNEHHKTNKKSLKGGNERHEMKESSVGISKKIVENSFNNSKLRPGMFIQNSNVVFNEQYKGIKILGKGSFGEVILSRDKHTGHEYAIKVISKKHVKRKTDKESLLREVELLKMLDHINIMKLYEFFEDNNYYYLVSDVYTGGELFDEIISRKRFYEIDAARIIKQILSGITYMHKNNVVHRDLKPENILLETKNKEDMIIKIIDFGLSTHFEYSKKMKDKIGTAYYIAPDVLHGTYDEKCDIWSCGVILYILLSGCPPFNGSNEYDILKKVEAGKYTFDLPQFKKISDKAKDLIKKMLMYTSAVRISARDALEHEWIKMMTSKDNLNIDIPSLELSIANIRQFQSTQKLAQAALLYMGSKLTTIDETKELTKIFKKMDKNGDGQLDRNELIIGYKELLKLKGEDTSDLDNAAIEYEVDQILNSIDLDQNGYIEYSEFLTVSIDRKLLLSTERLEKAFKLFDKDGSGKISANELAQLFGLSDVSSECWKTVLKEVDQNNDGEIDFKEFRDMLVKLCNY
Protein kinase 7 (PK7), Plasmodium falciparum 3D7 (PF3D7_0213400), sequence (Q7YTF7 1-343): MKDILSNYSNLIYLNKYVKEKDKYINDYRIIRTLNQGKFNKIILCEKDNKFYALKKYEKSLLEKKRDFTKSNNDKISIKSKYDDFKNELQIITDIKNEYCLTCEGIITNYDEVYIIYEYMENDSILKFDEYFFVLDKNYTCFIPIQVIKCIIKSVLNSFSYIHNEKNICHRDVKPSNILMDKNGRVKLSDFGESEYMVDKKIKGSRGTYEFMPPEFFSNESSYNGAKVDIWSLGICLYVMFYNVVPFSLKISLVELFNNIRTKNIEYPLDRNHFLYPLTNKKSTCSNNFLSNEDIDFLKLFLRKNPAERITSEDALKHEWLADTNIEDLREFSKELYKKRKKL
Plasmodium falciparum protein kinase 6 (PK6, PF3D7_1337100), sequence (Q8IDW1 1-305): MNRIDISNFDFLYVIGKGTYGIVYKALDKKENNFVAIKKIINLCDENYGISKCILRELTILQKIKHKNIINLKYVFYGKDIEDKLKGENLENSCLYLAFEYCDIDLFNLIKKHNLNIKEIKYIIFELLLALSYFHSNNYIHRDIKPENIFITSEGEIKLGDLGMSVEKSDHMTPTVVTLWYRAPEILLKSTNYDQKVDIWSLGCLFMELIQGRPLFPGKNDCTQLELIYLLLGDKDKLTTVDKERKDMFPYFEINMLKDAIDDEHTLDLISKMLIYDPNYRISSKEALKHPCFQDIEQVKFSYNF
L-lactate dehydrogenase (Plasmodium falciparum (isolate CDC / Honduras)), sequence (Q27743 whole entry, looked up): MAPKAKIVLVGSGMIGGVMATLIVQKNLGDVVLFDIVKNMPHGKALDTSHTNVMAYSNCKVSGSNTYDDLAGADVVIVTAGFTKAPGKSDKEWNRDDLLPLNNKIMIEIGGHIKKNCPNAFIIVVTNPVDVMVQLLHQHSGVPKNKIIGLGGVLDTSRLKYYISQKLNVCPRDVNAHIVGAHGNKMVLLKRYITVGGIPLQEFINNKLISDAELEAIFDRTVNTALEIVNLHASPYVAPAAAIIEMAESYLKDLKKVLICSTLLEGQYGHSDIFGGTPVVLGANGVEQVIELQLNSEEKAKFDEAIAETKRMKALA
Calcium-dependent protein kinase 1 (Plasmodium falciparum (isolate 3D7)), sequence (P62344 whole entry, looked up): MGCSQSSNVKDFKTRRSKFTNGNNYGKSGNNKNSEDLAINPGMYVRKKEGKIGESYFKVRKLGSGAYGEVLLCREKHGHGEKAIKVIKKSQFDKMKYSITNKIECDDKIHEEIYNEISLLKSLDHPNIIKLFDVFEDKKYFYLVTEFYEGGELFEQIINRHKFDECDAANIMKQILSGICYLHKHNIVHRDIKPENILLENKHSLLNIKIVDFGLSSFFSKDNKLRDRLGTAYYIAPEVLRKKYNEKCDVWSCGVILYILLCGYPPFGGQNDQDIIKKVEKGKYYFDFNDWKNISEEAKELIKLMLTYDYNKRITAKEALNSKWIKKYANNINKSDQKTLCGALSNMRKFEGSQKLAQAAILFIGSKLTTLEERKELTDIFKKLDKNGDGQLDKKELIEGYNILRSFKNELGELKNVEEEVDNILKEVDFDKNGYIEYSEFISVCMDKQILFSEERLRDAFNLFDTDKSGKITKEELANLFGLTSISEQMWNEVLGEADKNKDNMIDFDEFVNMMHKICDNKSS

Turning to `COc1ccc2nc3cc(Cl)ccc3c(NCCCCCCNc3c4ccc(Cl)cc4nc4ccc(OC)cc34)c2c1`, the growth inhibition is 79% (active) in experiment [1] and 96% (active) in experiment [4]. The inhibition in experiment [2] was 20%; in experiment [3], -5%. For the same compound, the outcome in experiment [5], in experiment [6], in experiment [7] and in experiment [8] was inactive.
Regarding `Nc1cccc(CNCc2ccc(-c3cccc(-c4nc5ccccc5[nH]4)c3)cc2)c1`, the results for the growth inhibition in experiment [1] and in experiment [4] were 78% (active) and 103% (active), respectively. The inhibition in experiment [2] was 12%; in experiment [3], 6%. For the same compound, the result in experiment [5], in experiment [6], in experiment [7] and in experiment [8] was inactive.
Turning to `COc1ccc(CNCc2cccc(-c3ccc(-c4nc5ccc(C(F)(F)F)cc5[nH]4)cc3)c2)cc1`, the growth inhibition in experiment [1] is 95% (active); in experiment [4], 102% (active). For the same compound, the inhibition is 23% in experiment [2] and 0% in experiment [3]. The outcome in experiment [5], in experiment [6], in experiment [7] and in experiment [8] was inactive.
Turning to `CCc1nc2c(cnn2CC)c(NC2CCOCC2)c1CNC(=O)N1CCOCC1`, the growth inhibition in experiment [1] is 48%; in experiment [4] it was 98% (active). In addition, the inhibition in experiment [2] was 0%; in experiment [3], 4%. The outcome in experiment [5], in experiment [6], in experiment [7] and in experiment [8] was inactive.
In the case of `O=C(Nc1ccc(Cn2ncc(N3CCCNCC3)c(Cl)c2=O)cc1)Nc1ccc(OCc2ccccc2)cc1`, the growth inhibition in experiment [1] is 32%; in experiment [4], 90% (active). Moreover, the inhibition in experiment [2] was 15%; in experiment [3], 5%. For the same compound, the outcome in experiment [5], in experiment [6], in experiment [7] and in experiment [8] was inactive.
Consider `N[C@@H](CCNC1CCN(c2cccc(C(F)(F)F)c2)CC1)Cc1ccc(F)c(F)c1`, for which the growth inhibition was 69% (active) in experiment [1] and 101% (active) in experiment [4]. Besides, the inhibition in experiment [2] is 100% (active); in experiment [3], -1%. Also, the result in experiment [5], in experiment [6], in experiment [7] and in experiment [8] was inactive.
As for `CCCCCCC(N)c1ccc(OCCCOc2ccc(C(N)CCCCCC)cc2)cc1` (stereo not given), the growth inhibition in experiment [1] is 70% (active); in experiment [4] it was 88% (active). The inhibition in experiment [2] was 100% (active); in experiment [3] it was 1%. Moreover, the result in experiment [5], in experiment [6], in experiment [7] and in experiment [8] was inactive.
Take `Nc1nc(N)c2c(ccc3c2ccn3CCCF)n1`: the growth inhibition was 0% in experiment [1] and 94% (active) in experiment [4]. Moreover, the results for the inhibition in experiment [2] and in experiment [3] were 61% (active) and 0%, respectively. Also, the result in experiment [5], in experiment [6], in experiment [7] and in experiment [8] was inactive.
As for `COc1cc2nc(C)nc(Nc3ccc(Cc4ccccc4)cc3)c2cc1OC`, the growth inhibition in experiment [1] was 99% (active); in experiment [4], 101% (active). Further, the inhibition in experiment [2] was 16%; in experiment [3] it was -1%. Further, the outcome in experiment [5], in experiment [6], in experiment [7] and in experiment [8] was inactive.
`Brc1ccsc1-c1nc(NCCC(c2ccccc2)c2ccccc2)no1`: the growth inhibition in experiment [1] is 81% (active); in experiment [4] it was 94% (active). The values for the inhibition in experiment [2] and in experiment [3] were 17% and -5%, respectively. The outcome in experiment [5], in experiment [6], in experiment [7] and in experiment [8] was inactive.
As to `Cc1cc(NN=Cc2ccccc2[N+](=O)[O-])c2ccccc2n1`, the growth inhibition in experiment [1] and in experiment [4] was 100% (active) in each case. For the same compound, the inhibition in experiment [2] is 10%; in experiment [3], -2%. The result in experiment [5], in experiment [6], in experiment [7] and in experiment [8] was inactive.
For the compound `CCOc1ccc(Cc2c(C)nc3nc(N)nc(N)c3c2C)cc1`, the growth inhibition in experiment [1] was 7%; in experiment [4], 91% (active). The results for the inhibition in experiment [2] and in experiment [3] were 63% (active) and 0%, respectively. Besides, the result in experiment [5], in experiment [6], in experiment [7] and in experiment [8] was inactive.
`O=C(Nc1ccccc1F)N(CCCn1ccnc1)Cc1csc(-c2ccc(CNCc3ccccc3)cc2)n1`: the growth inhibition in experiment [1] was 26%; in experiment [4], 93% (active). Moreover, the inhibition is 24% in experiment [2] and 2% in experiment [3]. The result in experiment [5], in experiment [6], in experiment [7] and in experiment [8] was inactive.
Regarding `CN1CCN(c2cc3c(cc2Cl)CCN3C(=O)Cc2ccc(Cl)c(NC(=O)Nc3cccc([N+](=O)[O-])c3)c2)CC1`, the values for the growth inhibition in experiment [1] and in experiment [4] were 51% (active) and 99% (active), respectively. In addition, the inhibition in experiment [2] was -1%; in experiment [3] it was -7%. The result in experiment [5], in experiment [6], in experiment [7] and in experiment [8] was inactive.
With `O=S(=O)(Nc1ccc(CCN2CCC(N3CCCCC3)CC2)cc1)c1cccc(C(F)(F)F)c1`, the growth inhibition in experiment [1] is 15%; in experiment [4], 101% (active). The inhibition in experiment [2] was 20%; in experiment [3] it was -3%. For the same compound, the outcome in experiment [5], in experiment [6], in experiment [7] and in experiment [8] was inactive.
`Fc1ccc2nc(-c3ccc(-c4ccc(CNCCc5ccncc5)cc4)cc3)[nH]c2c1`: the results for the growth inhibition in experiment [1] and in experiment [4] were 97% (active) and 100% (active), respectively. For the same compound, the inhibition was 23% in experiment [2] and 0% in experiment [3]. The outcome in experiment [5], in experiment [6], in experiment [7] and in experiment [8] was inactive.
Turning to `COc1cccc(-c2ccc3c(-c4cccc(NC(C)=O)c4)cnc(N)c3c2)c1`, the growth inhibition in experiment [1] was 83% (active); in experiment [4] it was 99% (active). Also, the inhibition was 71% (active) in experiment [2] and -6% in experiment [3]. Further, the outcome in experiment [5], in experiment [6], in experiment [7] and in experiment [8] was inactive.
Turning to `O=C1COc2ccc3ccccc3c21`, the growth inhibition is 3% in experiment [1] and 99% (active) in experiment [4]. For the same compound, the inhibition in experiment [2] was -3%; in experiment [3] it was 6%. The result in experiment [5], in experiment [6], in experiment [7] and in experiment [8] was inactive.
With `CNC(=O)c1cnc(Nc2ccc(OCC(O)CN(C)C)cc2)nc1Nc1cccc(OC(C)C)c1` (stereo not given), the growth inhibition in experiment [1] was 100% (active); in experiment [4] it was 103% (active). Moreover, the inhibition is 21% in experiment [2] and 1% in experiment [3]. Further, the result in experiment [5], in experiment [6], in experiment [7] and in experiment [8] was inactive.
As for `O=C(C=Cc1ccc(Cl)c(Cl)c1)NCCCCCN1CCC(CCNC(=O)/C=C/c2ccccc2)CC1`, the growth inhibition in experiment [1] was 1%; in experiment [4], 97% (active). The values for the inhibition in experiment [2] and in experiment [3] were 25% and -7%, respectively. In addition, the outcome in experiment [5], in experiment [6], in experiment [7] and in experiment [8] was inactive.
